Bioassay records as filed in PubChem.
An excerpt weighted towards active compounds, which were near 1.9% of everything screened.
S1P3 antagonist = antagonists of human S1P3 receptor. 170,000 compounds, 0.27% hits. AID 485. CHO S1P3 NFAT-BLA reporter, FRET fluorescence, antagonist mode. inhibition, % at 4.98 µM;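 active means inhibition above the plate cutoff, the mean inhibition of test wells on that plate plus 3 SD, cut at about 28% in these data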;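 further: cells challenged with S1P at its EC80 of 0.8 µM; blue over green emission ratio from cleaved BLA substrate after 4 h stimulation; 0% = S1P-stimulated wells and 100% = unstimulated DMSO-only wells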
Target sequence (Q99500 whole entry, looked up): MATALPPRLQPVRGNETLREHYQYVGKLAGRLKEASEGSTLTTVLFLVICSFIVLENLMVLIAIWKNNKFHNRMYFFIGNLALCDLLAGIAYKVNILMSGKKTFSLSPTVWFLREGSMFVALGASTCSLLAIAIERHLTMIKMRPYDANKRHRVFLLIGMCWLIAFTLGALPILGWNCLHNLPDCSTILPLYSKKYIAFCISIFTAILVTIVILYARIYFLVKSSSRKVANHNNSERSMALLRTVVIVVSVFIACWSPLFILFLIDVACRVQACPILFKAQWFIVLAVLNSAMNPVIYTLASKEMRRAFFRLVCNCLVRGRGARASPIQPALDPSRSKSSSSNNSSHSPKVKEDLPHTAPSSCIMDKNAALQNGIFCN
S1P4 ag = activates the human S1P4 receptor. S1P4-expressing cell line, agonist reporter assay. 220,000 compounds, 0.35% hits. AID 1509. activation, % at 4.98 µM; in the data active means activation above about 11%;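 further: 0% = DMSO vehicle and 100% = reference agonist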
EP2 antag = inhibitors of human EP2 prostaglandin E2 receptor; 260,000 compounds, 0.52% hits; C6 glioma cells expressing human EP2, cAMP TR-FRET; cells stimulated with saturating PGE2; inhibition, % at 25 µM; P43116;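 active means percent inhibition above 40 after rounding to a whole number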;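 further: rat C6 glioma host cells with rolipram phosphodiesterase inhibitor present; the protocol text gives 20 µM as final concentration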
S1P4 antagonist = human S1P4 receptor antagonism | S1P4-expressing cells, antagonist mode, reporter read-out | inhibition, % at 4.98 µM | 220,000 compounds, 0.26% hits; in the data active means inhibition above about 29%;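 further: 0% = wells stimulated with agonist and 100% = vehicle wells without agonist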
Pf gamet viab = inhibitors of late stage P. falciparum gametocyte viability. inhibition, % at 10.9 µM. P. falciparum stage V gametocytes, ATP luminescence, 24 h. 150,000 compounds, 0.065% hits. AID 743093;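 active means inhibition above the mean plus 3 SD of compounds within the control limits, set per campaign, cut at about 38% in these data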;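 further: 0% = DMSO wells and 100% = medium only without gametocytes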
EP2 modulator = modulators of human EP2 prostaglandin E2 receptor; EP2-expressing cells, cAMP HTRF FRET, PGE2 co-stimulation; induction, % at 25 µM; 260,000 compounds, 0.83% hits; AID 940;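 active means compounds whose cAMP rise, as percent of the full-agonist control response, exceeds 60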;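 further: rat C6 glioma line stably carrying human EP2 under a CMV promoter; the protocol text gives 20 µM as final concentration; 100% = response of wells given 1 µM PGE2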
EP2 cAMP induct = human EP2 receptor cAMP induction, negative in counter-screens | shares compounds with EP2 modulator | C6 glioma EP2 cells, cAMP HTRF induction; plus low (about EC15) PGE2 agonist | calls only at 20 µM (by protocol) | 1,300 compounds, 47% hits | AID 1080;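 active means cAMP induction above 50% in the main assay while under 30% in all four parallel counter assays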;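 further: rat C6 glioma cells stably expressing human EP2 receptor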
* marks the source's active call; other numbers are inactive results; i = inactive; · = no result shown; + = active, no number; ! = not confirmed by another sample.

SMILES	S1P3 antagonist	S1P4 ag	EP2 antag	S1P4 antagonist	Pf gamet viab	EP2 modulator	EP2 cAMP induct
CCn1c(/N=C/c2ccccc2O)nc2ccccc21	·	·	·	·	-2	·	·
Cc1cccc(/N=C/c2c(O)ccc3oc4c(c23)CCCC4)n1	6	0	7	16	·	73*	+
c1ccc(C2Nc3ccccc3Oc3ccccc32)cc1 (stereo not drawn)	·	3	27	-22	·	81*	i
c1ccc(Cc2nnc(Sc3ccccc3)c3ccccc23)cc1	·	1	27	-1	·	69*	i
O=C1C2C(c3ccccc3)C=CC(c3ccccc3)C2C(=O)N1c1ccncc1 (stereo not drawn)	·	-2	1	-12	6	65*	i
O=C(O)c1ccccc1C(=O)Nc1ccc(Br)c(C(F)(F)F)c1	2	0	4	-4	15	-10	·
Cc1nnc(SCc2ccc(Cl)cc2Cl)o1	·	·	11	·	·	34	·
Cc1cccc(C)c1NC(=O)CSc1nc(COc2ccccc2)nc2ccccc12	·	0	37	-6	·	69*	i
COc1ccc(NC(=O)C2CC(=O)N(c3cccc(Cl)c3)C2)cc1 (stereo not drawn)	·	·	10	·	·	-20	·
CCOC(=O)COc1cc(Br)c(/C=N/Nc2ccccc2)cc1OC	·	0	·	11	·	68*	i
CC1CCN(C(c2cc3cc4c(cc3[nH]c2=O)OCCO4)c2nnnn2C2CCCC2)CC1 (stereo not drawn)	·	·	20	·	·	22	·
CCc1cc2cc(C)cc(C)c2nc1SCC(=O)N1CCCC1	·	0	9	-11	-19	82*	i
Cc1ccc(C2(O)CCN(CCNC(=O)c3cccc(N(C)C)c3)CC2)cc1	·	·	4	·	·	-82	·
CC1CCc2c(sc(N)c2C(=O)OC(C)C)C1 (stereo not drawn)	·	1	12	6	·	68*	i
CCCSc1ncnc2sc(C)c(C)c12	-3	3	5	-60	·	53	i
O=[N+]([O-])c1cc(Oc2cccnc2)cc([N+](=O)[O-])c1	-4	-1	12	-9	-3	-10	·
COc1ccc2nc(N=Nc3ccc(N(C)C)cc3)sc2c1	·	-3	·	-2	-15	4	·
Cc1ccc(-c2cc3nn(-c4ccccc4)c(N)c3c(=O)o2)cc1	·	0	21	-29	-6	66*	i
O=c1[nH]c2ccc(Cl)cc2c(-c2ccccc2)c1N1CCOCC1	-19	0	5	-4	·	69*	i
O=C(Cc1ccccc1)Nc1ccccc1N1CCN(c2ccccc2)CC1	15	1	5	0	13	72*	+
O=C(Nc1ccccc1NC(=O)c1ccccc1Cl)c1ccccc1Cl	·	·	·	·	-36	·	·
Cc1noc(C)c1CSc1nc2sc3c(c2c(=O)n1C)CCCC3	·	1	6	-12	·	63*	i
Cc1ccc(CN(Cc2cc3cc(C)ccc3[nH]c2=O)Cc2nnnn2C2CCCCC2)cc1	·	·	1	·	·	6	·
COC(=O)C1=NN(c2ccccc2)C2(S1)SC(C(C)=O)=C(C)N2c1ccccc1 (stereo not drawn)	·	1	3	-12	·	37	·
Cc1noc(C)c1CSc1ncnc2sc3c(c12)CCC(C)C3 (stereo not drawn)	10	1	14	-13	·	70*	i
SMILES	S1P3 antagonist	S1P4 ag	EP2 antag	S1P4 antagonist	Pf gamet viab	EP2 modulator	EP2 cAMP induct
O=C(CSc1nc(Cc2ccccc2)nc2ccccc12)c1ccc2c(c1)OCCO2	·	0	5	-8	·	66*	+
CC1C(c2ccccc2)N(C)C(c2ccccc2)C(C)C1(O)C#Cc1ccccc1 (stereo not drawn)	4	40*	18	-12	2	66*	+
CCCCCCCCCCn1ccc(=N)cc1	18	2	6	8	-11	14	·
Clc1ccc(-n2cnnn2)cc1	8	5	5	-2	-16	9	·
Cc1ccc(N=C2NC(=O)c3cc([N+](=O)[O-])ccc32)cc1	-18	1	7	-15	-28	23	·
Cc1ccc(N=Nc2c(N)[nH]n3c(=O)c4c(nc23)CCCC4)cc1	·	0	·	0	·	81*	+
O=C1N(c2ccccc2)C2CS(=O)(=O)CC2N1c1ccc(Br)cc1 (stereo not drawn)	-9	0	10	-11	·	-6	·
OC1(c2cccc(F)c2)CC2CCC(C1)N2c1ncnc2nc[nH]c12 (stereo not drawn)	·	·	7	·	·	-37	·
C=CCNc1ncc(C)s1	·	·	11	·	·	3	·
COc1ccc(-n2c(=S)[nH]c3c(oc4ccccc43)c2=O)cc1	-7	0	12	-26	-27	68*	i
CC(Sc1nnc(-c2cccs2)n1Cc1ccccc1)C(=O)NCc1ccc2c(c1)OCO2 (stereo not drawn)	·	0	2	2	·	70*	i
CC[C@H](C)C(=O)O[C@H]1CCC=C2C=C[C@H](C)[C@H](CC[C@@H]3C[C@@H](O)CC(=O)O3)[C@H]21	-17	1	6	0	·	34	·
CCn1c(SCC(=O)Nc2cccc(F)c2)nnc1-c1cccnc1	·	·	11	·	·	-3	·
COc1ccc2c(C)cc(SCC(=O)Nc3ncc(Cl)cc3Cl)nc2c1	-4	-2	14	6	8	68*	i
Cc1nc2cc(-c3ccc(Cl)cc3)nn2c(C)c1CCC(=O)NC(C)c1ccc2c(c1)OCCO2 (stereo not drawn)	-3	4	10	-16	·	-33	·
Cc1nc2ccccn2c1C(=O)CSc1ccc(Cl)cc1Cl	·	2	10	2	10	70*	i
COc1ccc(/C=C(\C#N)C(N)=O)cc1OC	·	·	12	·	·	76*	i
Cc1ccc(OCc2n[nH]c(=S)n2Cc2ccccc2)cc1	-5	0	14	-7	-41	62*	i
CN1C(=O)SC(CC(=O)N2C3CCC2CC(c2ccc(F)cc2)C3)C1=O (stereo not drawn)	·	·	7	·	·	-91	·
Cc1ccc2c3c(cccc13)-c1ccccc1C2=O	2	1	5	-1	-8	79*	+
Cc1ccc(C)n1-n1c(C)nc2scc(-c3cccs3)c2c1=O	-11	0	2	-18	·	55	i
O=C1C2C3c4ccccc4C(c4ccccc43)C2c2nc3ccccc3n21 (stereo not drawn)	·	1	13	6	·	74*	+
COc1ccc(C(=O)NC(=S)Nc2ccc(S(=O)(=O)Nc3cc(OC)ncn3)cc2)cc1	·	·	25	·	·	-87	·
O=c1[nH]c2ccc(Cl)cc2c(-c2ccccc2)c1N1CCN(c2ccccn2)CC1	-13	-2	7	6	-22	73*	i
Cc1ccc(OCCNC(=O)C(C)Cn2cccn2)cc1 (stereo not drawn)	·	·	3	·	·	-39	·
CCn1c2ccccc2c2cc(/C=N/n3c(C)nnc3C)ccc21	·	-2	8	-1	·	94*	+
